Assay outcomes as filed in PubChem.
Pf Dd2 inh: inhibitors of Plasmodium falciparum Dd2 growth. P. falciparum Dd2 growth, SYBR Green, 72 h. Potency, µM (top dose mostly 28.9 µM), usual class: inhibitors. 120,000 compounds, 4.3% hits. AID 1347417; active = well fitted inhibition curve with a large enough effect; also: nearly all actives have a fitted effect of over 65% in size
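Readout: SYBR Green fluorescence, 485 nm excitation, 535 nm emission, after ~16 h lysis at 37C. Before that, Dd2-infected red cells (2.5% hematocrit) grew 72 h with compound, 29 uM top final concentration.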
Hits are given with their value; [ ] = another dose, or the depositor's remark. The entries come from a sample that favours hits as a whole.

O=C(c1cnn(-c2ccc(F)cc2)c1-n1cccc1)N1CCN(c2ccc(Cl)cc2)CC1 was read as Pf Dd2 inh inactive.
CCCn1cc(C(=O)NC(C(=O)O)c2ccccc2C(F)(F)F)c(C)n1 (stereo unspecified) was read as Pf Dd2 inh inactive.
`CC(C)N1C(=O)CO[C@H]2CCN(Cc3ccccc3Cl)CC[C@@H]21` gave Pf Dd2 inh inactive.
Screening O=C(NCCOc1ccccc1)c1nc2c(o1)CCN(Cc1cccc(F)c1)CC2 returned Pf Dd2 inh inactive.
For COc1ccc(NC(=O)Cn2nnc(C(=O)NCc3ccco3)c2N)c(OC)c1 the results were Pf Dd2 inh inactive.
`CCOc1ccc2c(n1)CCN(C(=O)c1ccc(OC)cc1)C2` gave Pf Dd2 inh inactive.
Screening COc1ccc(OC)c(NC(=O)CCn2cccn2)c1 returned Pf Dd2 inh inactive[5.79 µM].
Screening CO[C@H]1C(=O)N(C(C)C)[C@H]1C1CCN(C(=O)NC2CCCCC2)CC1 returned Pf Dd2 inh inactive.
CCOc1ccc(-c2c(C)nn3c(C)c(C(=O)NCc4ccc(C)o4)cnc23)cc1OCC was read as Pf Dd2 inh inactive.
Screening O=C(c1ccccc1F)N1CCC(O)(c2csc(CN3CCc4ccccc4C3)n2)CC1 returned Pf Dd2 inh 3.2µM.
`Cc1ccc(-c2nn3c(=O)cc(CN4CCN(C(=O)Nc5cc(Cl)ccc5C)CC4)nc3s2)cc1` gave Pf Dd2 inh inactive.
O=C(C[C@@H]1O[C@H](CNCc2cccc(Cl)c2)[C@@H](O)[C@H]1O)NC1CC1 was read as Pf Dd2 inh inactive.
Screening CCN(CC)S(=O)(=O)c1ccc2c(c1)N(CC(=O)NCc1ccc(F)cc1)C(=O)CO2 returned Pf Dd2 inh inactive.
For O=C(NCc1nnc2n1C(C(=O)O)CC2)c1cccc(Cl)c1 (stereo unspecified) the results were Pf Dd2 inh inactive.
For O=C1N(CCCCOc2ccccc2)c2ccccc2NC12CCNCC2 the results were Pf Dd2 inh 7.9µM.
Screening COc1ccc(C(=O)N[C@@H]2CCC[C@@H]2C(=O)N2CCN(c3ncccn3)CC2)cn1 returned Pf Dd2 inh inactive.
For COCCOC1CCOC2(CCN(C(=O)COc3ccccc3)CC2)C1 (stereo unspecified) the results were Pf Dd2 inh 11µM.
For COc1cc(CN2C[C@@H]3C(=O)N(CCCN4CCCC4=O)C(=O)[C@@H]3C2)ccc1OC(C)C the results were Pf Dd2 inh inactive.
Screening Cc1cc(OCC(=O)NCC2(N3CCOCC3)CCCCC2)ccc1Cl returned Pf Dd2 inh inactive.
O=C(c1cccc2[nH]ccc12)N1CCC(N2C(=O)C(OCC3CC3)C23CCOCC3)CC1 (stereo unspecified) was read as Pf Dd2 inh inactive.
CSc1ccc(C(=O)N2CCN(Cc3ccccc3)CC(O)C2)cc1 (stereo unspecified) was read as Pf Dd2 inh inactive.
Cc1cc(C(=O)N2CCC3(CCC(=O)N(CCCn4ccnc4)C3)CC2)c(C)o1 was read as Pf Dd2 inh inactive.
For COCCC(=O)N1CCC2(CC1)CC(Cc1nc(-c3ccncc3)no1)CCO2 (stereo unspecified) the results were Pf Dd2 inh inactive.
Screening CC1CCN(S(=O)(=O)c2cn(CC(=O)Nc3ccc(F)cc3)c(=O)c3ccccc23)CC1 returned Pf Dd2 inh inactive.
Screening COc1ccc2c(c1)c(=O)c(C(=O)c1ccc(C)cc1)cn2Cc1ccccc1F returned Pf Dd2 inh 13µM.
Screening Cn1cnc(S(=O)(=O)N2CC[C@@H]3C(=O)NCCCCCCN(Cc4ccncc4)[C@@H]3C2)c1 returned Pf Dd2 inh inactive.
For O=C(Cc1ccc(F)cc1)N1CCC2(CCC(=O)N(CC3CC3)CC2)CC1 the results were Pf Dd2 inh inactive.
For COc1cc(NC(=O)c2nn(C)c3c2CS(=O)(=O)c2ccccc2-3)cc(OC)c1 the results were Pf Dd2 inh inactive.
Cc1ccc(-n2nnnc2CNC(=O)c2ccccc2S(C)(=O)=O)cc1C was read as Pf Dd2 inh inactive.
Screening COc1ccc(OCCn2cc(C(=O)c3ccco3)c3ccccc32)cc1 returned Pf Dd2 inh 1µM.
Cc1cccc(C(=O)N2CC(N(CC3CC3)C3CCOCC3)C2)c1 was read as Pf Dd2 inh inactive.
For Cc1nc(N2CCC(NC(=O)c3ccccn3)CC2)cc(C(F)(F)F)n1 the results were Pf Dd2 inh inactive.
O=C(CCC1CCCN(S(=O)(=O)c2ccc(F)cc2)C1)NCc1ccccc1 (stereo unspecified) was read as Pf Dd2 inh inactive.
Screening O=C(CC1CCCC1)N1CCC2(CC1)CC(N(Cc1ccc(F)cc1)C1CC1)CCO2 (stereo unspecified) returned Pf Dd2 inh 7.9µM.
Screening CCc1ccc(C(=O)N2C[C@@H](CO)[C@H](c3nc(C)no3)C2)cc1 returned Pf Dd2 inh inactive.
`CCS(=O)(=O)c1ncc(Cl)c(C(=O)Nc2c(C(=O)c3ccc(C)cc3)oc3ccccc23)n1` gave Pf Dd2 inh inactive.
CC(C)CC(=O)NC1CCN(c2cn[nH]c(=O)c2)CC1 was read as Pf Dd2 inh inactive.
Cc1ccc(CN2C(=O)[C@@H]3C[C@@H](O)CN3C3(CN(Cc4ccc(C#N)cc4)C3)C2=O)o1 was read as Pf Dd2 inh inactive.
Screening CN(C)C(=O)c1cc2c(s1)CCC(C(=O)N1CCN(c3ccccc3)CC1)C2 (stereo unspecified) returned Pf Dd2 inh inactive.
O=C1COc2ccc(Oc3ccccc3)nc2CN1Cc1ccccc1 was read as Pf Dd2 inh inactive.
Screening CC1(c2ccccc2)N(Cc2ccccc2C#N)C(=O)OC12CCN(C(=O)Cc1ccccn1)CC2 (stereo unspecified) returned Pf Dd2 inh inactive.
`COC(=O)c1c(C)sc(-c2c(-c3ccc4c(c3)OCCO4)[nH]c3c2c(=O)n(C)c(=O)n3C)c1O` gave Pf Dd2 inh inactive.
Screening O=C(NC[C@H]1Cn2c(-c3ccc4c(c3)OCCO4)cnc2CO1)C1CC1 returned Pf Dd2 inh inactive.
O=S(=O)(c1ccccc1)N1CCC(OC2CCN(Cc3cccnc3)CC2)CC1 was read as Pf Dd2 inh inactive.
Screening CCCC(O)c1nc2ccccc2n1CCCOc1ccc(Cl)cc1 (stereo unspecified) returned Pf Dd2 inh 5.01µM.
COc1ccc(N(CC(=O)NCc2ccc(F)cc2)S(=O)(=O)c2c(C)n[nH]c2C)cc1 was read as Pf Dd2 inh inactive.
`CC(=O)N1CC2(CCCN2Cc2cccnc2)Cc2ccccc21` (stereo unspecified) gave Pf Dd2 inh inactive.
`Cc1ccc(CN(C(=O)c2ccco2)c2ccc(CC(=O)N(C)Cc3ccccc3)cc2)cc1` gave Pf Dd2 inh inactive.
Clc1ccc(-c2cnc([C@@H]3COCCN3Cc3ccccc3)[nH]2)cc1 was read as Pf Dd2 inh 10µM.
`CC1=C[C@@H](CNC(=O)C(C)C)[C@H](C(C)C)C[C@H]1Cc1nc2ncccc2[nH]1` gave Pf Dd2 inh inactive.
For CCCn1c(C)cnc1CC1CCCN(S(C)(=O)=O)C1 (stereo unspecified) the results were Pf Dd2 inh inactive.
Screening COc1ccc(-c2cn3cccnc3n2)cc1NC(=O)Nc1cc(C)ccc1C returned Pf Dd2 inh 11µM.
For CC(C)c1noc(C2CCCN(C(=O)NCCc3ccccc3)CCC(=O)NCC2)n1 (stereo unspecified) the results were Pf Dd2 inh inactive.
For CCCCC(=O)NC1CCN(c2cnn(C)c(=O)c2)CC1 the results were Pf Dd2 inh inactive.
`CC(C)Cc1cc(C[C@@H]2C[C@H](NC3CCOCC3)C2(C)C)no1` gave Pf Dd2 inh inactive.
